Results from PubChem BioAssay (NCATS).
Where “and” joins values, the source holds several entries; their conditions need not be identical. Equal entries are not always repeated. Results filed as inconclusive are left out. Calls of active or inactive are those of the source. Unless noted, calls follow the shape of the dose curve; as a rule, active = well fitted curve in the direction sought with a large enough effect; inconclusive = small, poorly fitted or top-dose-only effect, or another doubt; inactive = no such curve, though single readings can be large; an effect the other way counts as inactive or inconclusive.

Key:
[1] = target: Methanococcus maripaludis chaperonin (MmCpn) (UniProt Q6LX38); test: High-Throughput Screening for Modulators of Cytosolic Chaperonin Activity: MmCpn Primary Screen (AID 488978);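 also: 50 nM MmCpn enzyme hydrolysing 30 µM ATP at 37 °C; 0% is about no effect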
Chain of Methanococcus maripaludis chaperonin (MmCpn) (Q6LX38 1-543): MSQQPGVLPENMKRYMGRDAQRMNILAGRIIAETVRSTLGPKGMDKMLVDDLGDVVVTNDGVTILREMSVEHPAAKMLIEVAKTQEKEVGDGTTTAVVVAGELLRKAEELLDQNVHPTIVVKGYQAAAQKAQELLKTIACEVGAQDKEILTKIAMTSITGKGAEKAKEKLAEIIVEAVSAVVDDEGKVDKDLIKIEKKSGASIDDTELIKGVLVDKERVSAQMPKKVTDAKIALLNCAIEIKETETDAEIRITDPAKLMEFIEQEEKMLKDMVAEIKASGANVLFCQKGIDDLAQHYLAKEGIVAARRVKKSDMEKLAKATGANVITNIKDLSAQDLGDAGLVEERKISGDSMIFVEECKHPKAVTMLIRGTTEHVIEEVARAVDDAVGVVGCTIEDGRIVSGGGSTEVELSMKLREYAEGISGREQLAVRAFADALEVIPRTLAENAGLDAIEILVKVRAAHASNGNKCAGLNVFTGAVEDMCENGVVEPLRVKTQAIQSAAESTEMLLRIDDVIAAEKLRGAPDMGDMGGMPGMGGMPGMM
In short: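 ATPase activity of 50 nM MmCpn was assayed with 30 uM ATP, 10 minutes at 37C, after a 5 min compound preincubation at room temperature. ADP production was read as HTRF emission at 590 and 665 nm.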

[2] = target: Thyrotropin receptor (Homo sapiens) (UniProt P16473); test: qHTS Assay for Antagonists of the Thyroid Stimulating Hormone Receptor (AID 488980); also: series mostly up to about 58 µM; 0% is about no effect
In short: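 Inhibition of cAMP raised by EC80 TSH (4 nM final) was read by HTRF, with lysate cAMP competing against cAMP-d2 for cryptate antibody after 30 min at room temperature. The cells were transfected HEK293 held in phosphodiesterase inhibitor RO 20-1724 at 70 uM.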

[3] = target: D(1A) dopamine receptor (Homo sapiens) (UniProt P21728); test: HTS Assay for Allosteric Agonists of the Human D1 Dopamine Receptor: Primary Screen for Potentiators (AID 488982); also: 0% is about no effect
Chain of D(1A) dopamine receptor (Homo sapiens) (P21728 whole entry, looked up): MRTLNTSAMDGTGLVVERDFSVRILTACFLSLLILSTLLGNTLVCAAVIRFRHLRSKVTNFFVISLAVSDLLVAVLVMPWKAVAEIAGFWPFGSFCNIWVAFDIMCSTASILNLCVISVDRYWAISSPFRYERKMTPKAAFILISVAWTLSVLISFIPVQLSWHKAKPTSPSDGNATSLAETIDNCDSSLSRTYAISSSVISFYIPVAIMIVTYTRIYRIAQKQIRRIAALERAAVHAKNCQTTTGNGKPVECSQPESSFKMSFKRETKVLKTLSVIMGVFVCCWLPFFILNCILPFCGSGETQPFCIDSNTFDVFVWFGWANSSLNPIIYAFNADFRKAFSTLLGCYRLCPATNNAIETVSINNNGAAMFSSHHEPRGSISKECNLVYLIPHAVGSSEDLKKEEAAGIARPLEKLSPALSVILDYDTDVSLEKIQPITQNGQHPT
In short: (§1)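 Tetracycline-induced HEK293 T-REx cells force-coupled to calcium signalling were incubated overnight at 30 C and dye-loaded at room temperature. Calcium flux over 180 s after compound addition flagged agonists; a further 180 s read after EC20 dopamine flagged potentiators.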

[4] = Validation screen for small molecules that induce genotoxicity in human embryonic kidney (HEK293T) cells expressing luciferase-tagged ELG1 (AID 493106); also: potency is read from the fitted curve at half-maximal effect
In short: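 In this validation screen, increased ELG1-luciferase signal flags compounds causing genetic stress. HEK293T reporter cells are treated 16 hr (37 °C, 5% CO2), developed with ONE-Glo for 30 min at room temperature, and imaged on a CCD-based reader.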

[5] = target: ATPase family AAA domain-containing protein 5 (Homo sapiens) (UniProt Q96QE3); test: Validation screen for small molecules that inhibit ELG1-dependent DNA repair in human embryonic kidney (HEK293T) cells expressing luciferase-tagged ELG1 (AID 493107);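 also: cells co-treated with the DNA-damaging agent 5-fluorouridine alongside compound; series mostly up to about 46 µM; % is scaled to controls: 0 for no effect and ±100 for the full control effect; inhibitors lower the ELG1-luciferase luminescence signal; nearly all actives have a fitted effect of over 70% in size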
In short: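 Compounds reducing 5-fluorouridine-driven ELG1-luciferase signal in HEK293T cells were scored; exposure lasted 16 hr at 37 °C with luminescence detected via ONE-Glo.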

[6] = target: Thyrotropin-releasing hormone receptor (Homo sapiens) (UniProt P34981); test: qHTS for Small Molecule Agonists and Allosteric Enhancers of Human TRH Receptor: Validation Screen for Agonists (AID 493127;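 active = calcium activation more than 3 SD above the typical response in the agonist read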;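 also: intracellular calcium rise by fluo-8 fluorescence before TRH EC20 addition; 0% is about no effect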); conditions: TRH receptor agonist cell assay; at 2 µM; stronger effect = higher value
Chain of Thyrotropin-releasing hormone receptor (Homo sapiens) (P34981 whole entry, looked up): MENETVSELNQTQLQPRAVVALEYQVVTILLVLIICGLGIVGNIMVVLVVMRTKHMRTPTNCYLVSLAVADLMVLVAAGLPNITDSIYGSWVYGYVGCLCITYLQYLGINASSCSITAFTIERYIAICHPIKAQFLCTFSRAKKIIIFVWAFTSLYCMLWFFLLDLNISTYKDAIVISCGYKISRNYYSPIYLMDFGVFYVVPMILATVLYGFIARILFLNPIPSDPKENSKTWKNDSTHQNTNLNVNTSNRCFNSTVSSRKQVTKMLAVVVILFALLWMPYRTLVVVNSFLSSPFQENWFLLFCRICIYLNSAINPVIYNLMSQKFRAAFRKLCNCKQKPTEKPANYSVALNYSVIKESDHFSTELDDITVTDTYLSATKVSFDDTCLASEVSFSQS
In short: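 Kinetic fluorescence assay of agonist-induced calcium release: overnight-plated TRHR cells, room-temperature fluo-8 loading, baseline then compound addition with per-second reads.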

[7] = Nrf2 qHTS screen for inhibitors: Validation (AID 493153; active = well fitted inhibition curve with a large enough effect in the main read-out, with a control signal flat, not every such curve was filed as active); conditions: Potency: luciferase luminescence; viability change: measured here: cytotoxicity max response
In short: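 In this counterscreened reporter format, each well gives two signals: CellTiter-Fluor fluorescence for cytotoxicity and ARE-luciferase luminescence for Nrf2 function. A549 ARE_Fluc cells in 5% FBS OPTI-MEM were exposed to compound titrations for 18-24 h.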

[8] = qHTS for Inhibitors of Cell Surface uPA Generation: Validation Assay (AID 493164);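 also: RAW 264.7 macrophage cells exposed to compound for 18 h; 0% is about no effect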
In short: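 Compounds are titrated over seven points (2.45 nM–38.3 uM final) onto pre-plated RAW 264.7 cells and incubated for 18 h. Retained intracellular ATP, measured with ATP-Lite, indicates blocked lethal factor entry.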

[9] = target: Galactokinase (Homo sapiens) (UniProt P51570); test: qHTS Validation Assay for Inhibitors of Human Galactokinase (GALK) (AID 493189); also: 0% is about no effect
Chain of Galactokinase (Homo sapiens) (P51570 whole entry, looked up): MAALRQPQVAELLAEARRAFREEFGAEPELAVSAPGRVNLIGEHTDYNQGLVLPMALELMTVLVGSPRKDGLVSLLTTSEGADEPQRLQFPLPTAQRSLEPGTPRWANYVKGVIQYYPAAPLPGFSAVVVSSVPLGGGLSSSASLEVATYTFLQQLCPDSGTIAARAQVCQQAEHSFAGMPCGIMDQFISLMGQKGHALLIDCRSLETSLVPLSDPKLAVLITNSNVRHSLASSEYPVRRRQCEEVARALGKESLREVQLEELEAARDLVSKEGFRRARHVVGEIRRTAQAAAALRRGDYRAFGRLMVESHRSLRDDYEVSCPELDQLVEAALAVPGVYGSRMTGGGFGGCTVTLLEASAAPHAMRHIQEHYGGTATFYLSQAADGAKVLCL
In short: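 Inhibition was measured as remaining ATP, detected by luciferase luminescence after a 1 h room-temperature reaction. Final conditions: 5 nM GALK, 100 uM galactose, 35 uM ATP, pH 8.0 HEPES buffer.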

[10] = Validation screen for small molecules that induce DNA re-replication in SW480 colon adenocarcinoma cells (AID 504364); also: 0% is about no effect
In short: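 Hoechst-stained SW480 nuclei, imaged at 405 nm excitation after 48 hr compound exposure, were counted for elevated DNA content as the re-replication signal.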

[11] = target: Peptidyl-prolyl cis-trans isomerase NIMA-interacting 1 (Homo sapiens) (UniProt Q13526); test: qHTS Validation Assay to Find Inhibitors of Pin1 (AID 504536; active = well fitted inhibition curve with a large enough effect in the polarisation, with a control signal flat, not every such curve was filed as active; the % refers to the polarisation;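 also: 0% = full Pin1 enzyme wells and -100% = no-enzyme wells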)
Chain of Peptidyl-prolyl cis-trans isomerase NIMA-interacting 1 (Homo sapiens) (Q13526 whole entry, looked up): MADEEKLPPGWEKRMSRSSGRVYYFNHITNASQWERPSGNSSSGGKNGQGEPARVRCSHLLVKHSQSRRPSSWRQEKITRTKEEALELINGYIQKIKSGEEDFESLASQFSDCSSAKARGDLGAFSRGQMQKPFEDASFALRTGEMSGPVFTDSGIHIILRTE
In short: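 Fluorescence polarization competition: compounds (titration) displace HiFluor-488-labeled Pin1-1b peptide from Pin1 (0.3 uM final) in pH 7.5 HEPES buffer with DTT, 10 min at room temperature; %Activity normalized to no-enzyme wells, curves fitted.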

[12] = target: Phosphoglycerate kinase, glycosomal (Trypanosoma brucei brucei) (UniProt P07378); test: qHTS Validation Assay to Find Inhibitors of Phosphoglycerate Kinase (AID 504547);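 also: control wells lack PGK and mark full inhibition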
Chain of Phosphoglycerate kinase, glycosomal (Trypanosoma brucei brucei) (P07378 whole entry, looked up): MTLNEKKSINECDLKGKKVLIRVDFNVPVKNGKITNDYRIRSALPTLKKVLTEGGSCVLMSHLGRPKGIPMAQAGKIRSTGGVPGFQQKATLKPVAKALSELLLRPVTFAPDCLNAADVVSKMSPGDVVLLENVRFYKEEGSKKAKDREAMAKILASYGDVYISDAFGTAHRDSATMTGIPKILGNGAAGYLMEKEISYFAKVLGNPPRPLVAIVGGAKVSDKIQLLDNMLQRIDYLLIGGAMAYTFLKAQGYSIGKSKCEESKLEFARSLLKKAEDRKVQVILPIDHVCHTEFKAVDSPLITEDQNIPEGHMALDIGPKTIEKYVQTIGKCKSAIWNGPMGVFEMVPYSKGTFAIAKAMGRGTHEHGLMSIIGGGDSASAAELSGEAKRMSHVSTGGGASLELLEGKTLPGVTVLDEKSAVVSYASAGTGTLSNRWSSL
In short: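 In TEA buffer (100mM, pH 7.6) containing 5mM MgCl2 and 0.01% Tween-20, the GAPDH-coupled PGK reaction proceeded for 60 minutes at room temperature before a single luminescence reading using Kinase-Glo Plus.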

[13] = target: phosphoglycerate mutase (Leishmania major) (UniProt Q4Q090); test: qHTS Validation Assay to Find Inhibitors of Phosphoglycerate Mutase (AID 504548); also: series mostly up to about 58 µM; % is scaled to controls: 0 for no effect and ±100 for the full control effect
In short: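 Lm PGAM 1.25nM final; 100 mM TEA pH 7.6, 5 mM MgCl2, 0.01% Tween-20; 45 min RT; Kinase-GloPlus, 10 min; end-point luminescence. Enzyme-free wells as negative controls.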

[14] = target: Ubiquitin carboxyl-terminal hydrolase 1 (Homo sapiens) (UniProt O94782); test: Inhibitors of USP1/UAF1: Pilot qHTS (AID 504865); also: nearly all actives have a fitted effect of over 35% in size; also: potency is read from the fitted curve at half-maximal effect
Chain of Ubiquitin carboxyl-terminal hydrolase 1 (Homo sapiens) (O94782 whole entry, looked up): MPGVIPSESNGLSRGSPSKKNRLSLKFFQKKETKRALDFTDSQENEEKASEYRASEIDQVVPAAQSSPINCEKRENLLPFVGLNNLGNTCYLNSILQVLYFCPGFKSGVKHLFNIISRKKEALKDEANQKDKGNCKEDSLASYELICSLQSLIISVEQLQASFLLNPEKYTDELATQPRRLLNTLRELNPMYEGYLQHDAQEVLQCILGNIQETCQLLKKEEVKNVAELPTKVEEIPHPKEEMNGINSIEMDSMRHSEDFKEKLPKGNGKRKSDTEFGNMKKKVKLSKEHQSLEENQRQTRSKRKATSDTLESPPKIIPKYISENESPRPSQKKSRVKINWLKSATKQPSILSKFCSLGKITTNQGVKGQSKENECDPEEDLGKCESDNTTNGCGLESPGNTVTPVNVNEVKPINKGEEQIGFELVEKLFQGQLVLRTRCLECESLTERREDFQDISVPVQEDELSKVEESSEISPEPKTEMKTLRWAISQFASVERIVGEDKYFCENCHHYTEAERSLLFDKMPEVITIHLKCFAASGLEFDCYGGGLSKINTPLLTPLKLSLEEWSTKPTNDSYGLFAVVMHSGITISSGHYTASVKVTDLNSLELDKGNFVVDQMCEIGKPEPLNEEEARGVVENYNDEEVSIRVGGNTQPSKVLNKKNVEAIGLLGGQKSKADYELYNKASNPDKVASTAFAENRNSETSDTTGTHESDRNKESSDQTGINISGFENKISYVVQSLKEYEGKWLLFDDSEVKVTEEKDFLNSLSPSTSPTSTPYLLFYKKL
In short: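 Deubiquitinase activity followed as kinetic rhodamine fluorescence release from 150 nM Ub-Rho. 1 nM USP1/UAF1 with compound, after 15 min room-temperature preincubation, in HEPES pH 7.8 buffer containing TCEP, EDTA, BSA and Tween-20.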

[15] = target: D(1A) dopamine receptor (Homo sapiens) (UniProt P21728); test: HTS Assay for Allosteric Agonists of the Human D1 Dopamine Receptor: Primary Screen for Agonists (AID 488981); also: potency is read from the fitted curve at half-maximal effect; as to activation: 0% is about no effect
In short: as §1

[16] = target: D(1A) dopamine receptor (Homo sapiens) (UniProt P21728); test: HTS Assay for Allosteric Agonists of the Human D1 Dopamine Receptor: Primary Screen for Antagonists (AID 488983);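 also: calcium flux response to an EC80 dopamine challenge measured with no-wash dye; nearly all actives have a fitted effect of over 65% in size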; also: potency is read from the fitted curve at half-maximal effect
In short: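 In this primary screen, compounds are applied to calcium-dye-loaded HEK293 T-REx cells with force-coupled D1 expression induced overnight at 30 C. An EC80 of dopamine follows the 180 s compound phase, and calcium is monitored for a further 180 s.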

[17] = target: ATP-dependent 6-phosphofructokinase (Trypanosoma brucei brucei) (UniProt O15648); test: qHTS Assay to Find Inhibitors of T. brucei phosphofructokinase: hit validation (AID 492961);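 also: luminescence reports ADP formed as PFK phosphorylates fructose-6-phosphate with ATP; series mostly up to about 51 µM; % is scaled to controls: 0 for no effect and ±100 for the full control effect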
Chain of ATP-dependent 6-phosphofructokinase (Trypanosoma brucei brucei) (O15648 whole entry, looked up): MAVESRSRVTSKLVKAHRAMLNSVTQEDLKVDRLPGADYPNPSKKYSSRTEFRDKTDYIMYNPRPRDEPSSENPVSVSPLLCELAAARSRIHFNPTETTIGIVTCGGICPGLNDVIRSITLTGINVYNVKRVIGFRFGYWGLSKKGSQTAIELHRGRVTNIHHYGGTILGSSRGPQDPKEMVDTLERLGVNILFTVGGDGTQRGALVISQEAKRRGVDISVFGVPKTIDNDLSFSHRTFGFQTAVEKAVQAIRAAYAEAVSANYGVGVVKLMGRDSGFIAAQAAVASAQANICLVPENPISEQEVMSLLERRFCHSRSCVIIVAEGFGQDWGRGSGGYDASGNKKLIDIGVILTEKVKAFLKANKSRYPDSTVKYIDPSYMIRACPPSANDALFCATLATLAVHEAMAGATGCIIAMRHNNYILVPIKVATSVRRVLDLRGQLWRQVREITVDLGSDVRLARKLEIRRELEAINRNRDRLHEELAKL
In short: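 Reaction: 0.1 M triethanolamine pH 8.0, 5 mM MgCl2, F6P 0.5 mM, ATP 0.1 mM, PFK 1.25 nM, 45 min RT. Read-out: ADP-Glo luminescence. Analysis: concentration-response fits, classed by r2 and efficacy.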

[18] = target: Transient receptor potential cation channel subfamily V member 1 (Homo sapiens) (UniProt Q8NER1); test: HTS Assay for Compounds that Act as Enhancers of the Vanilloid Receptor 1 (AID 488979); also: 0% is about no effect
Chain of Transient receptor potential cation channel subfamily V member 1 (Homo sapiens) (Q8NER1 whole entry, looked up): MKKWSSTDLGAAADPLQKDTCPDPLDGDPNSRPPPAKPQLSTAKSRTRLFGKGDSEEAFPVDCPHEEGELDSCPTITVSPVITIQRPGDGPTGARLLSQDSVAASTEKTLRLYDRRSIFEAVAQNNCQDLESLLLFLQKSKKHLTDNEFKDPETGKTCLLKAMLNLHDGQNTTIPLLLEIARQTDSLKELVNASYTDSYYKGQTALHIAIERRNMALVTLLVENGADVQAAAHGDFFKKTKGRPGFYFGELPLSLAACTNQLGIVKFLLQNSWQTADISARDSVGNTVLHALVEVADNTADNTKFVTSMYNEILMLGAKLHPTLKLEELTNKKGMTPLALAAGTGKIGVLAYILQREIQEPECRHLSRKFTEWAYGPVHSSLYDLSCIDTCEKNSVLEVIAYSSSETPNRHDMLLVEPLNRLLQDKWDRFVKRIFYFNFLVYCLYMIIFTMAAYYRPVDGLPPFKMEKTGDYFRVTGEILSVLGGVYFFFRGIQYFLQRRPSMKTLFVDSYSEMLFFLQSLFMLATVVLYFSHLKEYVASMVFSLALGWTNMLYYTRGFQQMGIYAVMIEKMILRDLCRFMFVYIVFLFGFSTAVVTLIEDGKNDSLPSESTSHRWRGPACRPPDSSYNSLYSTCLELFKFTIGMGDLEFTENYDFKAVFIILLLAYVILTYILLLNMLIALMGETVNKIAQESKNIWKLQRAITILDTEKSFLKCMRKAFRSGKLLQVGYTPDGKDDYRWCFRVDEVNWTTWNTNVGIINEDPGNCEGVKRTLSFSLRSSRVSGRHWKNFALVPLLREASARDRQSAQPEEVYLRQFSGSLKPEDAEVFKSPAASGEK
In short: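 TRPV1-expressing cells loaded with Fluo-8 calcium dye; compounds added and calcium influx read kinetically for 3 min (agonist phase), then capsaicin at EC20 added and read 2 min more for enhancement. Fluorescence ex 480/em 520 nm.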

[19] = target: Tyrosyl-DNA phosphodiesterase 1 (Homo sapiens) (UniProt Q9NUW8); test: Confirmation Assay for Inhibitors of Tyrosyl-DNA Phosphodiesterase (TDP1) (AID 489007); conditions: recombinant human TDP1 enzymatic activity, dose-response; also: potency is read from the fitted curve at half-maximal effect; nearly all actives have a fitted effect of over 40% in size
In short: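 Loss of AlphaScreen signal reports Tdp1 cleavage of a dual-labelled DNA substrate. Conditions: 1 nM E. coli-derived enzyme, 15 nM substrate, 15 min compound preincubation, 5 min reaction, 10 min bead incubation, all at room temperature.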

[20] = target: Chromobox protein homolog 1 (Homo sapiens) (UniProt P83916); test: qHTS Validation Assay for Inhibitors of HP1-beta Chromodomain Interactions with Methylated Histone Tails (AID 488953);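 also: loss of AlphaScreen luminescence from HP1-beta binding biotinylated H3K9me3 peptide; series mostly up to about 110 µM; % is scaled to controls: 0 for no effect and ±100 for the full control effect; nearly all actives have a fitted effect of over 50% in size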
Chain of Chromobox protein homolog 1 (Homo sapiens) (P83916 whole entry, looked up): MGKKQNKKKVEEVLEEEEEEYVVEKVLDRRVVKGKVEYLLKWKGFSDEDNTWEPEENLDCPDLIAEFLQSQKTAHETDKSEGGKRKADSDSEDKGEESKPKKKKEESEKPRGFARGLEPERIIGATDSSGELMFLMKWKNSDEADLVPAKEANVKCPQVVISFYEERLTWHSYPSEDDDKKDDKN
In short: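 Compounds pinned into a preassembled complex of HP1-beta and trimethyl-K9 histone H3(1-18) biotin peptide (50 nM each; PBS pH 7.4, 0.01% Tween-20). After 30 min, bead-based AlphaScreen detection followed.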

CNCCC(Oc1ccc(C(F)(F)F)cc1)c1ccccc1 (stereo unspecified)
3.02%: viability change [7]
inactive: Potency [1] | outcome [2] | outcome [3] | Potency [4] | outcome [5] | activation [6] 22.8% | Potency [7] | outcome [8] | outcome [9] | outcome [10] | outcome [11] | outcome [12] | outcome [13] | Potency [14]

O=C1N=C(O)CN1/N=C/c1ccc(-c2ccc([N+](=O)[O-])cc2)o1
-12.1%: viability change [7]
inactive: Potency [1] | outcome [2] | Potency [15] | outcome [3] | Potency [16] | Potency [4] | outcome [5] | Potency [7] | outcome [8] | outcome [9] | outcome [10] | outcome [11] | outcome [12]

CN(C)CCCN1c2ccccc2CCc2ccccc21
inactive: Potency [1] | outcome [2] | Potency [15] | Potency [4] | outcome [5] | activation [6] 2.19% | Potency [7] | outcome [8] | outcome [12]
-5.46%: viability change [7]

[Cl][In]([Cl])[Cl]
inactive: Potency [17]

COCCOC(=O)C1=C(C)NC(C)=C(C(=O)OC/C=C/c2ccccc2)C1c1cccc([N+](=O)[O-])c1 (stereo unspecified)
inactive: Potency [1] | Potency [15] | outcome [3] | Potency [16] | Potency [17] | Potency [4] | outcome [8] | outcome [11] | outcome [12] | outcome [13]

CC(O)COc1ccccc1 (stereo unspecified)
inactive: Potency [17]

CCCCOc1cc(C(=O)OCCN(CC)CC)ccc1N
inactive: Potency [17]

CCC(=O)Nc1ccc(O)cc1
inactive: Potency [17]

CCOc1nc2cccc(C(=O)O)c2n1Cc1ccc(-c2ccccc2-c2nn[nH]n2)cc1
inactive: Potency [17]

CCN(CC)CCCC(C)Nc1c2ccc(Cl)cc2nc2ccc(OC)cc12 (stereo unspecified)
inactive: Potency [1] | outcome [2] | outcome [3] | activation [6] -2.88% | outcome [8] | outcome [9] | outcome [10] | outcome [12]
active: Potency [15] 11.2 µM | Potency [4] 2.59 µM | Potency [14] 56.2 µM and 79.4 µM

Oc1cn2c(n1)Nc1ccc(Cl)c(Cl)c1C2
inactive: Potency [17]

Nc1ccc(S(=O)(=O)Nc2ccc(Cl)nn2)cc1
inactive: Potency [17]

NC(=O)NNc1ccccc1
inactive: Potency [17]

Cc1ccc(C(C)C)cc2c(C)ccc1-2
inactive: Potency [17]

COc1ccc2[nH]c(S(=O)Cc3ncc(C)c(OC)c3C)nc2n1 (stereo unspecified)
inactive: Potency [17]

O=C1OC(OC(=O)c2cccnc2Nc2cccc(C(F)(F)F)c2)c2ccccc21 (stereo unspecified)
inactive: Potency [17]

C[C@H]1O[C@@H](n2cc(F)c(=O)[nH]c2=O)[C@H](O)[C@@H]1O
inactive: outcome [18] | outcome [2] | activation [6] 0.688% | outcome [9] | outcome [10]

CCN(CC)CCNC(=O)c1c(C)[nH]c(/C=C2\C(=O)Nc3ccc(F)cc32)c1C
inactive: Potency [17]

NC(N)=NCCC[C@H](N)C(=O)O
inactive: Potency [1] | outcome [18] | outcome [2] | Potency [15] | outcome [3] | Potency [16] | Potency [4] | outcome [5] | activation [6] -0.438% | Potency [7] | outcome [8] | outcome [9] | outcome [10] | outcome [11] | outcome [12] | Potency [14]
3.44%: viability change [7]

O=C(CCCN1CCN(c2ccccn2)CC1)c1ccc(F)cc1
inactive: Potency [17]

CC1=C(CC(=O)O)c2cc(F)ccc2/C1=C\c1ccc(S(C)=O)cc1 (stereo unspecified)
inactive: Potency [1] | outcome [2] | Potency [15] | outcome [3] | Potency [16] | Potency [17] | Potency [4] | outcome [5] | Potency [7] | outcome [8] | outcome [9] | outcome [10] | outcome [11] | outcome [12]
-1.89%: viability change [7]

CC1=C(/C=C/C(C)=C/C=C/C(C)=C/C(=O)O)C(C)(C)CCC1
-3.39%: viability change [7]
inactive: Potency [1] | outcome [18] | Potency [15] | outcome [3] | Potency [16] | Potency [4] | outcome [5] | activation [6] 0.375% | Potency [7] | outcome [8] | outcome [9] | outcome [10] | outcome [11] | outcome [12]

OCc1cc(C(O)CNCCCCCCOCCCCc2ccccc2)ccc1O (stereo unspecified)
inactive: Potency [1] | outcome [2] | outcome [3] | Potency [16] | Potency [17] | Potency [4] | outcome [5] | activation [6] -0.25% | outcome [8] | outcome [9] | outcome [10] | outcome [11] | outcome [12] | Potency [14]

Cn1c(=O)c2c(ncn2CC2OCCO2)n(C)c1=O
inactive: Potency [17]

CN(C)CCC=C1c2ccccc2CCc2ccccc21
9.1%: viability change [7]
inactive: Potency [1] | outcome [2] | Potency [15] | Potency [4] | outcome [5] | activation [6] 1.31% | Potency [7] | outcome [8] | outcome [9] | outcome [10] | outcome [11] | outcome [12]

O=Cc1ccccc1C=O
active: Potency [19] 14.1 µM | Potency [14] 50.1 µM

COc1ccccc1O
inactive: Potency [17]

Cc1cc(C(C#N)c2ccc(Cl)cc2)c(Cl)cc1NC(=O)c1cc(I)cc(I)c1O (stereo unspecified)
inactive: Potency [17]

CN(C)CCCN1c2ccccc2Sc2ccc(Cl)cc21
4.06%: viability change [7]
inactive: Potency [1] | outcome [2] | Potency [4] | activation [6] 11.5% | Potency [7] | outcome [8] | outcome [9] | outcome [11] | outcome [12]

CCCCN(CCCC)CCCOC(=O)c1ccc(N)cc1
inactive: Potency [17]

Cc1cc2c(cc1S(N)(=O)=O)S(=O)(=O)CCC2
inactive: Potency [17]

CNCCCC1c2ccccc2C=Cc2ccccc21
4.24%: viability change [7]
inactive: Potency [20] | outcome [2] | Potency [15] | outcome [3] | Potency [17] | Potency [4] | outcome [5] | activation [6] 7.31% | Potency [7] | outcome [8] | outcome [9] | outcome [10] | outcome [11] | outcome [12] | Potency [14]
active: Potency [16] 11.2 µM
